Data published in PubChem BioAssay.
Values without a mark were called inactive. Active and inactive are the calls of the source.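 The calls were made as follows, unless noted: active = mean inhibition above 46.68%, the untreated control wells mean plus 3 SD; inactive = the rest.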

Assays:
[1] = biological target: Nuclear receptor coactivator 1 (Homo sapiens) (UniProt Q15788); test: NCOA1 GAL4-fusion reporter inhibition – cell-based, luminescence, quadruplicate, confirmation (AID 588820); details: HEK293 GAL4-SRC1 luciferase reporter, at 3.6 µM, hits give high values;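 also: 0% = DMSO wells and 100% = gossypol 36 µM treated wells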
[2] = repression of VP16-driven luciferase reporter – cell-based, luminescence, high throughput, counter-screen for SRC1 inhibitor project (AID 588824; in the data active = inhibition above about 25%); details: cell-based VP16 transactivation luciferase luminescence; at 3.6 µM; hits give high values

Chain of Nuclear receptor coactivator 1 (Homo sapiens) (Q15788 whole entry, looked up, the tested form may be a part): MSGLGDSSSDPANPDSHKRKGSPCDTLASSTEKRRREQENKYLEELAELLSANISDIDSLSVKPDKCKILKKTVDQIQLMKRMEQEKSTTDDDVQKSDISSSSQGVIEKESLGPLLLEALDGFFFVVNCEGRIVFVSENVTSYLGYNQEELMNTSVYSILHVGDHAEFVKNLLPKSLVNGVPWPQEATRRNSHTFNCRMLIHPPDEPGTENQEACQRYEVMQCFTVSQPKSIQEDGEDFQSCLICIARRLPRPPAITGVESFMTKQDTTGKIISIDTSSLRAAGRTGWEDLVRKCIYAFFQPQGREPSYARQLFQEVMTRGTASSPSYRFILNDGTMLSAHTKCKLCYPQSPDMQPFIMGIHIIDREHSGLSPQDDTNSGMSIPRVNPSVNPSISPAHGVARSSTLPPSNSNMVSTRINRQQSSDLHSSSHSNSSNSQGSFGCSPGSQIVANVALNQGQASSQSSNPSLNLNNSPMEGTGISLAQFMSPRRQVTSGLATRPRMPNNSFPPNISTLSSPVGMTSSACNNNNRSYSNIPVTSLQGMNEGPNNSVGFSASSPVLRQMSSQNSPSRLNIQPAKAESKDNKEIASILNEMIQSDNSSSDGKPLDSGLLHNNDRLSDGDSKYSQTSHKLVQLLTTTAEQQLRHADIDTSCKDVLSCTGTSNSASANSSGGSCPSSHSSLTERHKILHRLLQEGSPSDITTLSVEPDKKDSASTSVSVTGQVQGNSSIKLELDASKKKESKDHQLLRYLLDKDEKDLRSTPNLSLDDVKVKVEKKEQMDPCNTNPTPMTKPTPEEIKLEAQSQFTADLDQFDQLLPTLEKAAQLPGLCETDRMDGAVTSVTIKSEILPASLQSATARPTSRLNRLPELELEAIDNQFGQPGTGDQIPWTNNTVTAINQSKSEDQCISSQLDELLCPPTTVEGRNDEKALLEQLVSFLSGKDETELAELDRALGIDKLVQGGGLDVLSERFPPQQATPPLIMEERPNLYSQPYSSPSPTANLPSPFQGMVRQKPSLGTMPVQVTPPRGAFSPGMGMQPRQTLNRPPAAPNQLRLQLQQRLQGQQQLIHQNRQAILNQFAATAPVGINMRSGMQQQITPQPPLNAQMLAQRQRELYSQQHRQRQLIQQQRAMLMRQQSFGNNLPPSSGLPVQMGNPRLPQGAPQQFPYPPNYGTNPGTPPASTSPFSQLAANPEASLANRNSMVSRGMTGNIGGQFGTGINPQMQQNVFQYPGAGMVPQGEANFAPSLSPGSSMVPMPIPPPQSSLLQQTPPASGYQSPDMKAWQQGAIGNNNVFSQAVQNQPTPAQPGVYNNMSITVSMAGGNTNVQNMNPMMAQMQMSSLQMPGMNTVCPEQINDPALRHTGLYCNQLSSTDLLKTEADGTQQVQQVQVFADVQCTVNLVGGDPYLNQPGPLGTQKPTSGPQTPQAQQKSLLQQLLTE

SMILES | inhibition [1] [%] | inhibition [2]
CCOc1ccc(NC(=O)c2ccc(CN3CCc4ccccc4C3)cc2)cc1 | -25.7 | 36.5% (active)
CCC1(c2ccc(F)cc2)NC(=O)N(CC(=O)NCC(=O)Nc2cccc(C)c2C)C1=O (configuration not stated) | 6.24 | 6.8%
c1ccc(-c2cc(N3CCCCC3)nc(-c3ccccc3)n2)cc1 | -21.1 | -2.43%
Cc1ccc(S(=O)(=O)N2CCN(c3ncnc4sccc34)CC2)cc1C | -1.32 | 21.7%
COc1ccc(-c2nc(N3CCOCC3)nc3n[nH]c(N)c23)cc1 | 5.53 | 17.9%
COc1ccc(C(=O)NNC(=O)C(=O)Nc2ccc(C)c(Cl)c2)cc1 | 5.87 | -0.11%
CCOC(=O)N1CCN(CC(=O)Nc2ccc(F)c(F)c2)CC1 | -18.7 | -4%
O=C1Nc2cc(C(=O)NCC3CCCO3)ccc2S/C1=C/c1ccccc1F (configuration not stated) | -7.31 | -5.02%
C=CCc1ccccc1OCC(=O)N/N=C/c1ccc(OC(C)=O)cc1OC(C)=O | 16.6 | -4.05%
O=C(Nc1ccccc1N1CCOCC1)c1cc(-c2ccncc2)nc2ccccc12 | -29.7 | 2.98%
O=C(COc1ccc([N+](=O)[O-])cc1)Nc1ccccc1C(=O)NC1CC1 | 2.87 | -1.57%
Cc1ccccc1C(=O)/C(C#N)=N/Nc1c(C)n(C)n(-c2ccccc2)c1=O | 34.3 | 21.1%
Cc1cc(NCc2cccnc2)no1 | -7.64 | 9.01%
COc1ccc(/C=N/Nc2nc3ccccc3[nH]2)c(OC)c1OC | -27.8 | -23%
COc1ccc(CCN(C)C(=O)c2cc(S(=O)(=O)N3CCCCC3)ccc2Cl)cc1OC | -9.24 | 8.04%
O=C(COc1ccc(Cl)cc1Cl)NN1C(=O)C2C3C=CC(C3)C2C1=O (configuration not stated) | -1.23 | -10.4%
O=C1CSc2ccc(S(=O)(=O)NCc3ccccc3)cc2N1 | -4.74 | -9.61%
CN1CCN(c2ccc(Cl)cc2NC(=O)CC2OC(=O)c3ccccc32)CC1 (configuration not stated) | -37.2 | -6.69%
CCCc1cc(C(=O)N(C)CC(=O)Nc2ccc(OCC)c(OCC)c2)sc1C | 20.5 | 17.3%
COc1ccc(-c2cc(C(=O)N(C)CC(=O)Nc3cccc(F)c3)c3ccccc3n2)cc1OC | -19.1 | -8.17%
COc1ccc(-c2n[nH]c(=S)n2-c2ccc(C)cc2)cc1 | -68.5 | -40%
COc1ccc(-c2csc3ncnc(N4CCN(CCO)CC4)c23)cc1 | 0.84 | 9.88%
COc1ccc(C)cc1S(=O)(=O)N1CCCC(N2CCN(c3ccccc3)CC2)C1 (configuration not stated) | 2.59 | 6.89%
CCOc1ccc(CCN2C(=S)N([C@@H](Cc3ccc(O)cc3)CN3CCC[C@@H]3CN3C(=S)NC[C@@H]3CC(C)C)C[C@@H]2CC(C)C)cc1 | -13 | -0.17%

SMILES | inhibition [1] [%] | inhibition [2]
Cc1cc(C)nc(-n2ncc(C#N)c2N)n1 | -18.5 | 5.06%
CC(C)N(C)c1ncnc2c1ncn2[C@H]1CN(Cc2ccncc2)C[C@@H](CO)O1 | -19.9 | -7.41%
O=c1c2ccccc2cnn1Cc1n[nH]c(=S)n1C1CC2CCC1C2 (configuration not stated) | 8.04 | -8.54%
COc1ccc(C[C@H]2COC(=O)[C@@H]2Cc2ccc(OC3OC(CO)C(O)C(O)C3O)c(OC)c2)cc1OC (some centres not stated) | 9.39 | 31% (active)
CCOC(=O)CNC(c1ccccc1)c1cc(Br)ccc1NC(C)=O (configuration not stated) | -0.66 | 4.71%
CCOC1(OCC)OC(c2ccccc2)=C(C#N)C(C=Cc2ccccc2)C1(OCC)OCC (configuration not stated) | 0.8 | 4.67%
Fc1cccc(Cl)c1Cn1nnc2c(NCc3ccncc3)ncnc21 | -0.7 | 4.51%
O=C(NNc1ccnc2cc(Cl)ccc12)C1CCCCC1 | -34.1 | 31.1% (active)
COc1ccc(Cl)cc1NC(=O)CSc1nc(=O)n(CCN(C)C)c2c1CCCC2 | -13.4 | -0.03%
CCN(CC)c1ccc(NC(=O)CSc2n[nH]c(-c3ccco3)n2)cc1 | -8.8 | -1.86%
CCC1CCCCN1C(=O)CSc1nc(N)cc(=O)[nH]1 (configuration not stated) | -15.7 | -3.43%
O=C1N=C(N2CCCC2)S/C1=C\C=C\c1ccccc1 | -93.8 | -50.3%
O=C(c1ccc(Cl)c(Cl)c1)N1CCN(c2ccccn2)CC1 | -12.5 | 7.01%
O=C(CN1CCN(Cc2ccc(Cl)cc2)C1=O)NCCCN1CCOCC1 | -13.2 | -10.7%
N#Cc1cc2ccncc2c2ccccc12 | 30.8 | 16.7%
COc1ccc(OC)c(NC(=O)c2cc(-c3c(C)cc(C)cc3O)n[nH]2)c1 | 11.1 | 6.02%
CCN1CCN(c2ccc(S(=O)(=O)N3CCCCC3)cc2NC(=O)c2cccc(Cl)c2)CC1 | -2.97 | -2.54%
C(=N\Nc1nc2ccccc2[nH]1)/c1ccc2ncccc2c1 | -40.4 | -63.6%
O=C(CSc1nc2[nH]ncc2c(=O)[nH]1)N1CCCCC1 | -8.66 | -6.86%
Cc1cnc(C(=O)Nc2cccc3cccnc23)cn1 | -34.4 | -21.9%
CCCCCC(=O)N1CCN(S(=O)(=O)c2ccc3c(c2)OCCO3)CC1 | -2.33 | -1.65%
Cc1[nH]nc2ncc(C(=O)c3cc(F)ccc3O)cc12 | 18.4 | 16.1%
Cc1ccc(S(=O)(=O)NNC2=NS(=O)(=O)c3ccccc32)c(C)c1 | -17.6 | -7.56%
O=c1[nH]nnc2c1ncn2C1OC(CO)C(O)C1O (configuration not stated) | 0.97 | 17.6%

SMILES | inhibition [1] [%] | inhibition [2]
Cc1c(C(=O)NN)nn(-c2ccc(Cl)cc2)c(=O)c1C#N | -10.1 | 5.25%
COc1cccc(N2CC(NS(=O)(=O)c3cccnc3)CC2=O)c1 (configuration not stated) | -40.7 | -8.11%
Cc1c(O)ccc(/C(Cc2ccc3ccccc3n2)=N\N)c1O | -105 | -61.3%
Cc1cccc(C(=O)OCC(=O)NNC(=O)c2cccs2)c1O | -18.5 | -2.62%
Cc1cc(OCCCN2CCCC2)ccc1Cl | -14.7 | -11.8%
Cc1c(/C(O)=C2\C(=O)C(=O)N(CCCN(C)C)C2c2ccccc2)cnn1-c1ccccc1 (configuration not stated) | 6.48 | -4.83%
CCN(C(=O)CN1C(=O)S/C(=C\c2cccc(Cl)c2)C1=O)C1CCS(=O)(=O)C1 (configuration not stated) | 4.59 | 4.57%
CCc1cc(=O)[nH]c(SCC(=O)NCc2ccc3c(c2)OCO3)n1 | -4.66 | 1.83%
O=c1ccc2c(ccc3ncccc32)o1 | 18.8 | 8.67%
CC(C)(C)NC(=O)C1(C)CCC(=O)N1CCCn1ccnc1 (configuration not stated) | 22.2 | 16.9%
Cc1cccc(N2CCN(C(=O)CSc3nc4ccccc4nc3N3CC(C)OC(C)C3)CC2)c1C (configuration not stated) | -26.1 | 12.3%
CC(NC(=O)CSc1nc2ccccc2n1C)c1ccccc1 (configuration not stated) | 0.06 | -11.7%
CC(C)C[C@H](NC(=O)c1nc[nH]c1C(=O)N1CCN(C(=O)OC(C)(C)C)CC1)C(=O)OC(C)(C)C | 21.8 | 78.9% (active)
Cc1cc(C)c(S(=O)(=O)N2CCCC2=O)c(C)c1N(C)S(C)(=O)=O | 0.14 | -4.1%
COc1ccc(NC(=O)CN(C)C(=O)c2ccc(N3CCCCC3)c([N+](=O)[O-])c2)cc1 | -5.37 | -5.37%
CN1CCN(c2ccccc2/C=C2/C(=O)Nc3ccccc32)CC1 | -7.17 | 10.8%
C/C(=N\NC(=O)C(C)Oc1ccc([N+](=O)[O-])cc1)c1ccccn1 (configuration not stated) | -226 | 45.6% (active)
Cc1ccc(S(=O)(=O)c2nc(-c3ccccc3Cl)oc2NCCCN2CCOCC2)cc1 | -13.7 | -5.68%
CC(=O)NCCOc1nc(N(C)C)nc(N(C)C)n1 | -4.35 | 0%
COc1ccccc1N1CCN(C(=O)C2CCN(S(=O)(=O)c3ccc4c(c3)CC(C)N4C(=O)C3CC3)CC2)CC1 (configuration not stated) | -15.8 | 5.48%
NS(=O)(=O)c1ccc(CNC(=O)c2cnccn2)cc1 | -22.2 | -8.37%
Cc1c(C(=O)N2CCN(Cc3ccc4c(c3)OCO4)CC2)sc2ncnc(N3CCN(c4ccccc4F)CC3)c12 | -22.2 | 18.3%
CCN(c1ccccc1)S(=O)(=O)c1cc(C(=O)Nc2ccc(Br)cc2)ccc1F | 16.9 | 23.2%
